High-throughput results from PubChem BioAssay.
A selection: hits, their analogues and other compounds. The true share with any hit is near 1.5%.
GLD-1 RNA inh: GLD-1/TGE RNA complex disruptors, primary screen, biochemical, fluorescence polarization; Female germline-specific tumor suppressor gld-1 (Caenorhabditis elegans), Q17339; inhibition, % at 5.96 µM; 320,000 tested, 0.44% active; purified GLD-1 + fluorescein TGE RNA;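 active = percent inhibition above a per-plate cutoff, the plate mean of test compounds plus 3 SD, cut at about 30% in these data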;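 note: 0% = DMSO wells with GLD-1 and probe and 100% = wells lacking GLD-1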
LANA-H2A inh: blockers of LANA interaction with H2A/H2B – biochemical, FP readout, HTS, primary screen. Protein LANA1 (Human herpesvirus 8 type P (isolate GK18)), Q9QR71. AID 2629, 2010. 320,000 tested, 0.6% active. inhibition, % (no concentration beside the values). cell-free LANA-H2A/H2B peptide, fluorescence polarization; in the data active = inhibition mostly above about 10%, no sharp cut-off; inactive = mostly below about 6.7%
eLon inh: inhibitors of E. coli Lon protease, primary screen, biochemical, fluorescence polarization. AID 602123, 2011. P0A9M0. purified E. coli Lon protease. 360,000 tested, 0.42% active. inhibition, % at 7.94 µM; in the data active = inhibition above about 13%, passing the limit was not always enough;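 note: 0% = enzyme with probe and DMSO and 100% = no enzyme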
Keap1-Nrf2 PPI: Keap1-Nrf2 protein-protein interaction inhibitors, primary screen, biochemical, fluorescence polarization, single point. 340,000 tested, 0.15% active. Keap1 Kelch-Nrf2 peptide fluorescence polarization, 1536-well. inhibition, % at 9.4 µM; in the data active = inhibition above about 12%;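 note: human Keap1 Kelch domain with fluorescein labeled Nrf2 9mer peptide probe; 0% = neutral control wells and 100% = peptide positive control; higher means more block of Keap1 binding to Nrf2 peptide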
EBV gp42 inh: Epstein-Barr virus gp42 inhibitors, primary screen, biochemical, uHTS, fluorescence polarization | Glycoprotein 42 (Epstein-Barr virus (strain AG876)), Q1HVG2 | Fluorescence polarization binding assay, mP read-out | inhibition, % (tested at 21.74 µM) | 220,000 tested, 0.42% active; in the data active = inhibition above about 50%
Target sequence (Q1HVG2 whole entry, looked up): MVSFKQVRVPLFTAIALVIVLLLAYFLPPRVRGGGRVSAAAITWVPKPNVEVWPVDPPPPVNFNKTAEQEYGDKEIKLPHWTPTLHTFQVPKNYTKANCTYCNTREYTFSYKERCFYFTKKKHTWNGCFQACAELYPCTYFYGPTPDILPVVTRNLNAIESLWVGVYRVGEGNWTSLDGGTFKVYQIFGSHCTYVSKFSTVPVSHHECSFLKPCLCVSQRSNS
LANA DNA inh: inhibitors of KSHV C-LANA binding to DNA, primary screen, biochemical, fluorescence polarization, FAM-LBS DNA, MBP-C-LANA, single point; 340,000 tested, 0.078% active; Kaposi's sarcoma herpesvirus LANA C-terminal domain (residues 932-1162) DNA binding; inhibition, % at 9 µM;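 active = highest replicate inhibition at or above 60% at 9 µM, even if other replicates fall short; inactive = all replicates below 60% inhibition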;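 note: 0% = neutral control wells and 100% = 4 µM acridine orange control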
Keap1 TSA: Keap1 Kelch domain binders by thermal stabilisation, dose response, biophysical, thermal shift, RT-PCR instrument, cherry-pick. 400 tested, 8% active. delta Tm; hits give high values. AID 651823, 2012. shares compounds with Keap1-Nrf2 PPI. max delta Tm, degrees C; in the data active = max delta Tm above about 0.48 degrees C
Dye-only ctr: Sypro Orange dye melt without protein, dose response, artefact control for Keap1-Nrf2 interaction inhibitor project, biochemical, thermal shift counterscreen, cherry-pick; AID 651858, 2012; 140 tested, under 10 active; Sypro Orange dye-only thermal melt, no protein, delta Tm; top dose 26 µM; shares compounds with Keap1-Nrf2 PPI; delta Tm, degrees C (concentration not given with the values);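 active = at highest dose tested, delta Tm positive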
eLon confirm: E. coli Lon protease inhibitor retest, confirmation, biochemical, fluorescence polarization | shares compounds with eLon inh | purified E. coli Lon | inhibition, % at 7.94 µM | 1,400 tested, 31% active | AID 602230, 2012; in the data active = inhibition above about 16%;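 note: 0% = enzyme with probe and DMSO and 100% = no enzyme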
Numbers without * were called inactive; nt = no result given; + = active, no number.

SMILES	GLD-1 RNA inh	LANA-H2A inh	eLon inh	Keap1-Nrf2 PPI	EBV gp42 inh	LANA DNA inh	Keap1 TSA	eLon confirm	others
O=C(CSCC(=O)OCC(=O)c1ccc(Br)cc1)Nc1cccc2ccccc12	4	-5	-6	-3	-10	-1	nt	nt
Fc1ccc(C2=CC(c3ccco3)n3ncnc3N2)cc1 (stereo unspecified)	96*	4	79*	19*	26	33	-0.03	-3
CC1OC2(C)OC(=N)C1(C#N)C(C#N)(C#N)C2c1ccccc1 (stereo unspecified)	66*	2	15*	23*	-4	37	-0.03	4	Dye-only ctr=-29
CCCCn1c(=O)[nH]c2nc3cc(N)ccc3nc2c1=O	+	85*	+	50*	174*	84	-0.04	+	Dye-only ctr=-28
CCOc1ccc(C(=O)O)cc1OC	-8	-1	1	0	-5	0	nt	nt
O=C(Nc1ccc(C(=O)N2CCN(c3ccc(Cl)cc3)CC2)cc1)C1=CSCCO1	2	-2	25*	-2	nt	2	nt	2
COCCn1c(N)c(N(Cc2ccccc2)C(=O)C2=COCCO2)c(=O)[nH]c1=O	22	1	29*	1	nt	0	nt	6
CC(=O)c1ccc(Nc2nc(C(N)CCc3ccccc3)cs2)cc1 (stereo unspecified)	nt	nt	-9	nt	nt	nt	nt	nt
CCc1ccc(OCC(=O)NNC(=S)NC(=O)C2CCCCC2)c(Br)c1	-3	2	-1	2	nt	1	nt	nt
CC(C)(C)NC(=S)N1CCC2CC1c1c(Cl)cccc12 (stereo unspecified)	nt	nt	-5	nt	nt	nt	nt	nt
CC(c1cccnc1)N(CCN(C)C)C(=O)Nc1ccc(Cl)cc1 (stereo unspecified)	-1	-4	15*	-5	-17	2	nt	-2
CSc1nc(C)cc(Oc2ccc(=O)[nH]n2)n1	1	0	-6	-1	-3	0	nt	nt
CC(O)CC(=O)OC[C@]12CC[C@H]3[C@@](C)(CC[C@H]4C(C)(C)CCC[C@]34C)[C@@H]1CC(C1=CC(=O)OC1O)O2 (stereo partly specified)	nt	nt	-4	nt	nt	nt	nt	nt
CC1CCCN(C(=O)CSc2nc3ncccc3[nH]2)C1 (stereo unspecified)	2	0	17*	0	-8	-3	nt	-1
COc1ccc(NC(=O)c2cccc(-c3ccc(O)cc3)c2)cn1	135*	9	74*	13*	nt	41	0.15	35*
CC(=O)OCCCNc1cc(Sc2ccc(C)cc2)c2nonc2c1[N+](=O)[O-]	3	-9	0	-4	-11	-1	nt	nt
CCOC(=O)C1(C)CCCN(C(=O)c2ccc3c(c2)CCO3)C1 (stereo unspecified)	nt	nt	4	nt	nt	nt	nt	nt
C=CCSc1nnc2c(n1)OC(c1c(C)[nH]n(-c3ccccc3)c1=O)Nc1ccccc1-2 (stereo unspecified)	5	-3	2	-9	-2	0	nt	nt
Nc1ccc2nc3c(=O)n(C4CCCCC4)c(=O)[nH]c3nc2c1	+	72*	+	60*	152*	39	-0.05	183*	Dye-only ctr=-34
CCN(C(=O)CN1C(=O)NC(c2ccccc2)(c2ccc(C)c(C)c2)C1=O)C1CCS(=O)(=O)C1 (stereo unspecified)	1	-4	15	2	nt	-2	nt	nt
CC(C)CNc1ncnc2c1ncn2[C@H]1CN(Cc2ccc3c(c2)OCO3)C[C@@H](CO)O1	nt	nt	-15	nt	nt	nt	nt	nt
CCOC(=O)C1CCCN(C(=O)C2c3ccccc3Oc3ccccc32)C1 (stereo unspecified)	189*	71*	+	47*	-2	119*	-0.16	36*	Dye-only ctr=-45
O=[N+]([O-])c1ccc(Nc2ccccc2)c2nonc12	-10	1	-28	-13	nt	-2	nt	nt
CCCCNc1c2c3c(cccc3n(C)c1=O)C(=O)c1ccccc1-2	+	23*	188*	58*	183*	71*	0.25	101*
COc1ccc(C=Nc2cccnc2N)cc1	64*	2	+	23*	nt	14	-0.2	-14
SMILES	GLD-1 RNA inh	LANA-H2A inh	eLon inh	Keap1-Nrf2 PPI	EBV gp42 inh	LANA DNA inh	Keap1 TSA	eLon confirm	others
Cc1cc2nc3c(=O)[nH]c(=S)[nH]c3nc2cc1NC(=O)C(F)(F)F	185*	5	+	27*	nt	55	-0.07	145*
CCCCOc1ccc(/C=C/C(=O)Nc2ccc([N+](=O)[O-])cc2C)cc1	4	11	6	-6	-2	-2	nt	nt
CC(C)c1nnc(N2C(=O)C(O)=C(C(=O)c3cccs3)C2c2ccccc2)s1 (stereo unspecified)	nt	nt	34*	20*	126*	35	-0.16	80*
O=C(NCCc1ccccc1)C1Cc2c(-c3ccccc3)ccnc2O1 (stereo unspecified)	nt	nt	-6	nt	nt	nt	nt	nt
NC(Cc1ccc(Cl)cc1)c1csc(NC(=O)Nc2ccccc2-c2ccccc2)n1 (stereo unspecified)	nt	nt	-5	nt	nt	nt	nt	nt
COc1ccc(OC)c(S(=O)(=O)N2CCC(C(=O)NCC3CCCO3)CC2)c1 (stereo unspecified)	5	-6	32*	-3	-3	-1	nt	15
CCc1cc[n+](-c2nc([O-])sc2C=O)cc1	99*	8	40*	29*	87*	43	-0.06	8
O=c1ccc2cc3c4c(c2o1)CCCN4CCC3	89*	-2	80*	38*	129*	46	-0.17	22*
CCOc1ccc2noc3c2c1C(=O)c1ccccc1-3	171*	44*	+	21*	-71	52	-0.03	+
O=C1c2ccccc2-c2onc3ccc(NCc4ccco4)c1c23	165*	111*	128*	19*	130*	64	0.37	118*
